What all share (assay): DAPPL (digital affinity profiling via proximity ligation, sequencing); 10 mM Tris-HCl pH 7.5, 50 mM NaCl, 1 mM DTT, 4% glycerol, room temperature, 30 min; GST-TFs on glutathione beads, 16-mer random dsDNA library, 0.1% formaldehyde crosslink after washing; high values mean tight binding
Assay [1] concerns the target HSF1 (Homo sapiens, UniProt Q00613 1-529). Conditions: protein: recombinant; tags: N-terminal GST; chain copies: 3; dsDNA, one strand shown. In outline:
(§1)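 Human transcription factors were made in yeast as GST fusions, captured on glutathione beads and barcoded with DNA. With a tag-only sample included, the pool was incubated with 200 nmole of a random double-stranded 16-mer DNA library in Tris/NaCl/DTT/glycerol buffer at room temperature for 30 min, then crosslinked with 0.1% formaldehyde after washing, ligated by proximity, amplified and sequenced. For binding signal, each hexamer's read frequency for a factor is divided by its frequency for the tag-only sample.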

For assay [2], the target named is T1, SPIC (Homo sapiens, UniProt Q8N5J4 1-248).
T1 sequence: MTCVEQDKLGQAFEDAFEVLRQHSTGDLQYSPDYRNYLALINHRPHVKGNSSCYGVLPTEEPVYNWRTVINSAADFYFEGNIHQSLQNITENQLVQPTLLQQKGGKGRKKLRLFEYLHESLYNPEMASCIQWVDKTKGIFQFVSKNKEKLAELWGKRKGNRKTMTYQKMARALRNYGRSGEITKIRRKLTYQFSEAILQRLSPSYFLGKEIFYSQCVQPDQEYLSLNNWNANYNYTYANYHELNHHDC
Conditions: protein: recombinant; tags: N-terminal GST; dsDNA, one strand shown. In outline: as §1

The target of assay [3] is CRX (Homo sapiens, UniProt O43186 1-299). Conditions: protein: recombinant; tags: N-terminal GST; dsDNA, one strand shown. In outline: as §1
CRX, sequence (O43186 whole entry): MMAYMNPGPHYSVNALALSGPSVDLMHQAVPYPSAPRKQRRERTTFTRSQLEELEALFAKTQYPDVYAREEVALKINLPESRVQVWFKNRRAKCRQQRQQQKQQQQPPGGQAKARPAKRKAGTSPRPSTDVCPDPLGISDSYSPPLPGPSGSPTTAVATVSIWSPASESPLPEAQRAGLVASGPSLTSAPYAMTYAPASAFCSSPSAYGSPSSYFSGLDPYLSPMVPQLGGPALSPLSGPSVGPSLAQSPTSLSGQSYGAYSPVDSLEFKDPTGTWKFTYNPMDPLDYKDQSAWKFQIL

HSF1, sequence (Q00613 whole entry, the tested form may be a part): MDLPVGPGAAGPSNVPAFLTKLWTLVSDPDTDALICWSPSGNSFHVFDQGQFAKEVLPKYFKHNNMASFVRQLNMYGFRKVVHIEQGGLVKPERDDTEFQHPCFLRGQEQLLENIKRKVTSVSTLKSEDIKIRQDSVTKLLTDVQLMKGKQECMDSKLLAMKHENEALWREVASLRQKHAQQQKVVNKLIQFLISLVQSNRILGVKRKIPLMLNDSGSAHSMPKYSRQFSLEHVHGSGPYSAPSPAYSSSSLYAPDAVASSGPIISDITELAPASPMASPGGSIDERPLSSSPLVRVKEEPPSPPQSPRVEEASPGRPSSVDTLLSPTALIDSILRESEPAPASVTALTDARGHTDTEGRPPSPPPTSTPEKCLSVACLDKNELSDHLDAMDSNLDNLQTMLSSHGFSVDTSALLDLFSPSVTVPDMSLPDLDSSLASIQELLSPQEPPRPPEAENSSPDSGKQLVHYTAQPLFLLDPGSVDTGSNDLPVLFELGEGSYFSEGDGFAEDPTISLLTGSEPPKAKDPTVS

Regarding TTGAGA, the binding signal was 1.06 fold enrichment (6-mer frequency, TF over GST control) in assay [1]; 1.02 fold enrichment (6-mer frequency, TF over GST control) in assay [2]; 1.02 fold enrichment (6-mer frequency, TF over GST control) in assay [3].

These data come from PMC7862700, “An all-to-all approach to the identification of sequence-specific readers for epigenetic DNA modifications on cytosine”.
